Compound activity: PubChem BioAssay, National Center for Advancing Translational Sciences (NCATS)
Rows were chosen to be rich in hits. Some 10% of all compounds tested hit in one or more screens of this group.
3T3 cytotox: NIH 3T3 cell cytotoxicity; AID 1345082; NIH 3T3 viability, CellTiter-Glo ATP luminescence, 48-72 h; 94,000 tested, 4.3% active; Potency, µM (titrated, usually from 96.7 µM), without a hit: at the top dose activity change, negative = cytotoxicity, hits mostly inhibitors; note: nearly all actives have a fitted effect of over 55% in size
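Cytotoxicity was measured by CellTiter-Glo ATP luminescence after 48 or 72 h compound exposure at 37 °C. Mouse NIH 3T3 fibroblasts were seeded at 400 cells/well and dosed by 23 nL pin transfer.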
GPT2 inh: GPT2 alanine aminotransferase inhibition; Q8TD30; Recombinant GPT2, coupled pyruvate oxidase/HRP Amplex Red fluorescence; Potency, µM (titrated, usually from 57.7 µM), without a hit: at the top dose activity change, negative = inhibition, most hits filed as inhibitors; 100,000 tested, 0.25% active; AID 1671188; note: nearly all actives have a fitted effect of over 60% in size
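Inhibition is scored from Amplex Red fluorescence generated when pyruvate oxidase and HRP act on pyruvate released by GPT2. Reactions contain 10ng/uL enzyme, 250uM a-KG and 2mM L-alanine and run 30 min at room temperature.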
HEK cytotox: kills HEK 293 cells; HEK 293 viability, ATP luminescence (CellTiter-Glo), 48-72 h; Potency, µM (titrated, usually from 115 µM), for inactives: at the top dose activity change, negative = cytotoxicity, usual class: inhibitors; 94,000 tested, 6.6% active; note: nearly all actives have a fitted effect of over 60% in size
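HEK 293 cells seeded at 250 cells/well were exposed to compound for 48 or 72 hr at 37 degree Celsius. Viability taken as ATP content by CellTiter-Glo luminescence.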
hNpr1 antagonist: blocks ANP-stimulated signaling of human Npr1 receptor | HEK293 hNpr1 GloSensor cGMP, ANP-stimulated luminescence | Potency, µM (titrated, usually from 46.3 µM), for inactives: at the highest dose activity change, negative = inhibition, most hits filed as inhibitors | 76,000 tested, 1.6% active | P16066; calls by dose curve; note: nearly all actives have a fitted effect of over 60% in size
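HEK293 cells stably expressing human Npr1 and cGMP GloSensor pGS-40F, loaded 2 h with 2% GloSensor reagent, given compound 30 min at room temperature. Luminescence read before and 20 min after 0.1 nM hNppA.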
FLuc inh: inhibitors of firefly (Photinus pyralis) luciferase | purified P. pyralis luciferase, luminescence, biochemical | Potency, µM (doses to about 115 µM), actives largely listed as inhibitors | 76,000 tested, 2.5% active | AID 1347043; note: nearly all actives have a fitted effect of over 65% in size
Target sequence (P08659 whole entry, looked up): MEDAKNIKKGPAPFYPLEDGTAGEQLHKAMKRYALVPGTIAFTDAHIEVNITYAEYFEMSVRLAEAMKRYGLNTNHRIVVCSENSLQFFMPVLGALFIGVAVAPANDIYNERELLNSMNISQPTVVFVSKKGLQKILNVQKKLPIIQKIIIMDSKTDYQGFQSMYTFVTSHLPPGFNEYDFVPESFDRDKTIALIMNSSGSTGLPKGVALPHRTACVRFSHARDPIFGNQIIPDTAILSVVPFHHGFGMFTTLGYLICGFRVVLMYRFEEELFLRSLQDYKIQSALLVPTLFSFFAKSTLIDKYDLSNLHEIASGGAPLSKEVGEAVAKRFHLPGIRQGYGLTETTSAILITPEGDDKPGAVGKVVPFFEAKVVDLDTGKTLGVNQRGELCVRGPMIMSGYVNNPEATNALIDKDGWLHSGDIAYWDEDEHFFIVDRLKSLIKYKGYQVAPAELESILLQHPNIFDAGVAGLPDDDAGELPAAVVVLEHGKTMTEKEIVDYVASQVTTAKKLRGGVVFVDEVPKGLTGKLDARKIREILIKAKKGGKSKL
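Purified 10nM P. pyralis luciferase with 10uM D-luciferin and 10uM ATP in 50mM Tris acetate pH 7.5, 10mM Mg acetate, 0.01% Tween-20, 0.05% BSA. qHTS titration; luminescence read by CCD imager.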
Active calls of the source: *; i = inactive; u = inconclusive; x = not tested or not shown; [ ] = dose if it differs, or a comment. Unless noted, calls come from the whole dose curve; as a rule, active = well fitted curve in the direction sought with a large enough effect; inconclusive = small, poorly fitted or top-dose-only effect, or another doubt; inactive = no such curve, though single readings can be large; an effect the other way counts as inactive or inconclusive. % is set by controls: 0 for no effect and ±100 for the full control effect; potency is the fitted concentration of half-maximal effect.

SMILES	3T3 cytotox	GPT2 inh	HEK cytotox	hNpr1 antagonist	FLuc inh
FC(F)(F)c1ccc2nc([C@H]3CCN(Cc4ccc(Cl)cc4)C3)[nH]c2c1	u	2%[88.5 µM]	22µM*	u	u
CCNC(=O)N1CCOc2ccc(CCC(=O)Nc3ccc(F)cc3F)cc2C1	-30%	-5%	40µM*	u	i
COC(=O)[C@@H]1Cc2c([nH]c3ccccc23)[C@H]2C[C@@H](NCc3cccnc3)C[C@@H](c3ccc(F)cc3)N21	20µM*	3%	22µM*	-3%	i
COc1ccc(CNC(=O)C2CCCCN2Cc2ccc(-c3cccs3)cc2)cc1 (stereo not given)	u	-8%	u	x	x
COc1ccc(CN2CCC3(CC2)CC(c2cccc(C(F)(F)F)c2)=NO3)cc1	u	i	50µM*	2%	i
COC(=O)c1ccc2nc(C[C@@H]3C[C@@H](C(C)C)[C@H](CNC(=O)C4CCC4)C=C3C)[nH]c2c1	u	5%	u	-13%	i
CCOc1cc(CN2CCOc3ccc(C(=O)NCc4ccc(C)cc4)cc3C2)ccc1O	u	u	u	-10%	i
O=C(NCC1(COc2cccnc2)C[C@@H](O)[C@@H](O)C1)C1CC1 (stereo not given in full)	u	-7%[88.5 µM]	32µM*	u	i
O=C(C1CCCC1)N1CCCC(n2cc(-c3nc(-c4ccccc4)no3)nn2)C1 (stereo not given)	u	i	u	13µM*	u
c1cncc(Cc2noc(C3CN(Cc4ccsc4)C3)n2)c1	25µM*	-24%	u	-6%	i
C[C@@H]1CN(C(=O)NCc2ccccc2F)CC[C@@]1(O)C1CCOCC1	0%	-11%	i	9%	i
O=C(O)CCC(=O)N1Cc2ccccc2CC2(CCCN2Cc2ccccc2)C1 (stereo not given)	-6%	i	-2%	x	x
O=C(c1ccc(F)c(F)c1)N1CCN(c2cc(-c3ccc(F)cc3)[nH]n2)CC1	u	-2%	u	u	i
COc1ccc(C(=O)N2CCCn3nc(C)c(-c4ccccc4-c4ccccc4)c32)cn1	u	-10%[88.5 µM]	u	-18%[70.6 µM]	i
O=C(c1ccc2ccccc2n1)N1CCC(n2cc(-c3nc(-c4ccccc4)no3)nn2)C1 (stereo not given)	u	-6%	u	u	28µM*
CCc1nc2c(c(-c3ccc(Cl)cc3)n1)CN(C(=O)CCl)CC2	22µM*	i	u	-16%	i
O=[S+]([O-])(Nc1ccccc1)c1ccc2c(c1)OCCN(Cc1ccccn1)C2	u	-2%[88.5 µM]	71µM*	-24%[70.6 µM]	i
CC(C)NC(=O)N1CCC[C@H]1c1nc(-c2ccc(F)cc2)n[nH]1	-1%	0%	-2%	x	x
CC(=O)N1CCc2nn(CC(=O)Nc3ccc(F)cc3C)c(=O)cc2C1	i	i	12%	0%	i
CCN1CCN(CC(O)COc2cccc(CNCCc3cccc(C)n3)c2)CC1 (stereo not given)	-28%	-4%	u	3%	i
c1ccc(CNC[C@H]2Cn3c(-c4ccccc4)cnc3CO2)cc1	-35%[174 µM]	-36%[88.5 µM]	u	-13%[70.6 µM]	i
OCC1CN(Cc2cc(F)cc(Br)c2)CC12CCNCC2 (stereo not given)	u	i	32µM*	2%	i
Nc1ccc2ncnc(N3CCCCC3)c2c1	u	2%	u	-24%	i
O=C(COc1ccccc1)N1CCc2c(n(Cc3cccnc3)n(CCc3ccccc3)c2=O)C1	35µM*	i	-32%	-5%	i
